# Laboratory results from PubChem BioAssay (NCATS).
# Values joined by “and” are separate entries in the source; they are usually repeats but may differ in a detail not shown here. Equal values may be shown once. Inconclusive results are not listed. Some compounds were tested as several samples or in several runs, with calls that do not always agree. Unmarked numbers belong to inactive results. Active and inactive are the calls of the source. Calls come from the whole dose curve; as a rule, active = well fitted inhibition curve with a large enough effect; inconclusive = small, poorly fitted or top-dose-only effect; inactive = flat fitted curve, though single readings scatter.
# Tested on: HEK293
# Test: Cytotoxic Profiling of Annotated Libraries Using Quantitative High-Throughput Screening (AID 1296008); note: nearly all actives have a fitted effect of over 60% in size
# Conditions: Five cell lines viability, CellTiter-Glo ATP luminescence, 48-72 h; max response: stronger effect = lower value
# How it was run: (§1)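 Cells exposed to compounds for 48 or 72 hr at 37 degrees Celsius. Viability read as ATP-coupled luminescence with CellTiter-Glo after 10 min at room temperature.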
# % is set by controls: 0 for no effect and ±100 for the full control effect; potency is the fitted concentration of half-maximal effect.
SMILES,Potency,max response
COc1ccc2c(c[n+](C)c3c4cc5c(cc4ccc23)OCO5)c1OC,2960 nM (active),–
Cc1c(C(=O)Nc2cccc(C(F)(F)F)c2)cc(-c2ccccc2)n1CCCN1CCOCC1,14.8 µM (active) and 14.6 µM (active),–
CC(C)(C)NC[C@H](O)c1ccc(O)cc1Cl,–,-9.08%
S=C(SSC(=S)N1CCCCC1)N1CCCCC1,944 nM (active),–
CC(O)=C(C#N)C(=O)Nc1cc(Br)ccc1Br,–,-1.81%
COCCOCCO,–,-2.65%
CS(=O)(=O)c1ccc(C(=O)C2C(=O)CCCC2=O)c([N+](=O)[O-])c1,–,-9.25%
C/C=C(/C)C(=O)O[C@H]1C(C)=C2[C@H]([C@@H]1OC(=O)CCCCCCC)[C@@](C)(OC(C)=O)C[C@H](OC(=O)CCC)[C@@]1(O)[C@H]2OC(=O)[C@@]1(C)O,29.1 nM (active),–
C[C@@H]1CC[C@@]2(OC1)O[C@H]1C[C@H]3[C@@H]4CC=C5C[C@@H](O[C@@H]6O[C@H](CO)[C@@H](O[C@@H]7O[C@@H](C)[C@H](O)[C@@H](O)[C@@H]7O)[C@H](O)[C@@H]6O[C@@H]6O[C@@H](C)[C@H](O)[C@@H](O)[C@@H]6O)CC[C@]5(C)[C@@H]4CC[C@]3(C)[C@@H]1[C@H]2C,3720 nM (active),–
CC(=O)[O][Hg][c]1ccccc1,376 nM (active),–
CC[C@H]1C=CC=CC[C@@H](C)[C@H](O)[C@@](C)(O)C(=O)[C@@H](C)[C@H](O)[C@@H](C)C(=O)[C@@H](C)[C@H](O)[C@@H](C)C=CC(=O)O[C@@H]2[C@@H](C)[C@H](CC1)O[C@]1(CC[C@H](C)[C@H](C[C@@H](C)O)O1)[C@H]2C,332 nM (active),–
CN[C@@H]1Cc2cccc3[nH]c(=O)n(c23)C1,–,-16.4%
COc1ccc(N(C(=O)Oc2c(C)cccc2C)c2ccnc(Nc3ccc(N4CCN(C)CC4)cc3)n2)c(OC)c1,–,1.61% and -25.7%
CC(C)(O)C=CC(=O)[C@](C)(O)[C@H]1[C@H](O)C[C@]2(C)[C@@H]3CC=C4[C@@H](C=C(O)C(=O)C4(C)C)[C@]3(C)C(=O)C[C@@]12C,1870 nM (active),–
O=C(Nc1ccncc1)C(=O)c1cn(Cc2ccc(Cl)cc2)c2ccccc12,37.2 nM (active),–

# Tested on: HaCat
# Test: as above
# Conditions: Five cell lines viability, CellTiter-Glo ATP luminescence, 48-72 h; max response: stronger effect = lower value
# How it was run: as §1
SMILES,outcome,max response,Potency
COCC1(CO)C(=O)C2CCN1CC2 (configuration not stated),inactive,–,–
O=S(=O)(O)C(F)(F)C(F)(F)C(F)(F)C(F)(F)C(F)(F)C(F)(F)C(F)(F)C(F)(F)F,–,0.89%,–
Nc1ccc(Cl)cc1N,–,-38.9%,–
C[C@](O)(COc1ccc(C#N)cc1)C(=O)Nc1ccc(C#N)c(C(F)(F)F)c1,inactive,–,–
CCN(CC)C(=O)c1ccc(C2=CC3(CCNCC3)Oc3cccc(O)c32)cc1,inactive,-0.307%,–
C[C@H]1CCCC=CC2C[C@H](O)C[C@@H]2[C@H](O)C=CC(=O)O1 (some centres not stated),–,-111%,–
CCOP(=O)(NC(C)C)Oc1ccc(SC)c(C)c1 (configuration not stated),inactive,–,–
COc1ccc2c(c1)CN(C)CC2c1ccc(Cl)c(Cl)c1 (configuration not stated),inactive,–,–
COc1ccc(CC2NCCc3cc(OC)c(OC)cc32)cc1OC (configuration not stated),inactive,–,–
CN1CCN(c2ccc([N+](=O)[O-])c3no[n+]([O-])c23)CC1,–,4.94% and 1.91%,–
CC(=O)OCC1=C(C(=O)O)N2C(=O)[C@@H](N)[C@@H]2SC1,–,-5.82%,–
C=C1C[C@H]2[C@H]3CCC(=O)[C@@]3(C)CC[C@@H]2[C@@]2(C)C=CC(=O)C=C12,inactive,–,–
CC(C)(C)C(O)C(Oc1ccc(Cl)cc1)n1cncn1 (configuration not stated),–,0.929%,–
O=S(=O)(CC1CS1)c1ccc(Oc2ccccc2)cc1 (configuration not stated),–,3.29%,–
COc1ccc(C(=O)c2c(C)n(CCN3CCOCC3)c3cc(I)ccc23)cc1,inactive,–,–
CC=C(C)C(=O)O[C@H]1C(C)=C2[C@@H]3OC(=O)[C@@](C)(O)[C@@]3(O)[C@@H](OC(=O)CCC)C[C@](C)(OC(C)=O)[C@@H]2[C@@H]1OC(=O)CCCCCCC,–,–,8.33 µM (active)
CCCCCCCCCC(CC)c1ccc(S(=O)(=O)O)cc1 (configuration not stated),inactive,–,–

# Tested on: KB-3-1
# Test: as above
# Conditions: Five cell lines viability, CellTiter-Glo ATP luminescence, 48-72 h; max response: stronger effect = lower value
# How it was run: as §1
SMILES,Potency,max response,outcome
COc1ccc2c(c[n+](C)c3c4cc5c(cc4ccc23)OCO5)c1OC,26.4 µM (active),–,–
CCCCOC(=O)c1ccccc1C(=O)OCc1ccccc1,–,-13.6%,–
COCC1(CO)C(=O)C2CCN1CC2 (configuration not stated),–,3.43%,–
O=S(=O)(O)C(F)(F)C(F)(F)C(F)(F)C(F)(F)C(F)(F)C(F)(F)C(F)(F)C(F)(F)F,–,-10.5%,–
Cc1c(C(=O)Nc2cccc(C(F)(F)F)c2)cc(-c2ccccc2)n1CCCN1CCOCC1,–,-13.2%,–
Nc1ccc(Cl)cc1N,–,-2.75%,–
CC(C)(C)NC[C@H](O)c1ccc(O)cc1Cl,–,9.37%,–
S=C(SSC(=S)N1CCCCC1)N1CCCCC1,–,-9.18%,–
CC1(C)CC/C(=C/c2ccc(Cl)cc2)C1(O)Cn1cncn1 (configuration not stated),–,-19.8%,–
CCCN1CCO[C@@H]2c3cc(O)ccc3OC[C@@H]21,–,–,inactive
CC(O)=C(C#N)C(=O)Nc1cc(Br)ccc1Br,–,–,inactive
C[C@](O)(COc1ccc(C#N)cc1)C(=O)Nc1ccc(C#N)c(C(F)(F)F)c1,–,-23.6%,–
COCCOCCO,–,-8.22%,–
CS(=O)(=O)c1ccc(C(=O)C2C(=O)CCCC2=O)c([N+](=O)[O-])c1,–,-20.3%,–
CCN(CC)C(=O)c1ccc(C2=CC3(CCNCC3)Oc3cccc(O)c32)cc1,–,5.76% and 9.58%,–
C[C@H]1CCCC=CC2C[C@H](O)C[C@@H]2[C@H](O)C=CC(=O)O1 (some centres not stated),0.001 µM (active),–,–
C/C=C(/C)C(=O)O[C@H]1C(C)=C2[C@H]([C@@H]1OC(=O)CCCCCCC)[C@@](C)(OC(C)=O)C[C@H](OC(=O)CCC)[C@@]1(O)[C@H]2OC(=O)[C@@]1(C)O,0.0461 µM (active),–,–

SMILES,Potency,max response,outcome
C[C@@H]1CC[C@@]2(OC1)O[C@H]1C[C@H]3[C@@H]4CC=C5C[C@@H](O[C@@H]6O[C@H](CO)[C@@H](O[C@@H]7O[C@@H](C)[C@H](O)[C@@H](O)[C@@H]7O)[C@H](O)[C@@H]6O[C@@H]6O[C@@H](C)[C@H](O)[C@@H](O)[C@@H]6O)CC[C@]5(C)[C@@H]4CC[C@]3(C)[C@@H]1[C@H]2C,8.33 µM (active),–,–
CC(=O)[O][Hg][c]1ccccc1,1.64 µM (active),–,–
CCOP(=O)(NC(C)C)Oc1ccc(SC)c(C)c1 (configuration not stated),–,-7.33%,–
CC[C@H]1C=CC=CC[C@@H](C)[C@H](O)[C@@](C)(O)C(=O)[C@@H](C)[C@H](O)[C@@H](C)C(=O)[C@@H](C)[C@H](O)[C@@H](C)C=CC(=O)O[C@@H]2[C@@H](C)[C@H](CC1)O[C@]1(CC[C@H](C)[C@H](C[C@@H](C)O)O1)[C@H]2C,0.372 µM (active),–,–
COc1ccc2c(c1)CN(C)CC2c1ccc(Cl)c(Cl)c1 (configuration not stated),–,–,inactive
COc1ccc(CC2NCCc3cc(OC)c(OC)cc32)cc1OC (configuration not stated),–,-3.69%,–
CN1CCN(c2ccc([N+](=O)[O-])c3no[n+]([O-])c23)CC1,–,–,inactive
CN[C@@H]1Cc2cccc3[nH]c(=O)n(c23)C1,–,9.87%,–
CC(=O)OCC1=C(C(=O)O)N2C(=O)[C@@H](N)[C@@H]2SC1,–,0.594%,–
COc1ccc(N(C(=O)Oc2c(C)cccc2C)c2ccnc(Nc3ccc(N4CCN(C)CC4)cc3)n2)c(OC)c1,16.4 µM (active),-15.9%,–
C=C1C[C@H]2[C@H]3CCC(=O)[C@@]3(C)CC[C@@H]2[C@@]2(C)C=CC(=O)C=C12,–,8.58%,–
CC(C)(C)C(O)C(Oc1ccc(Cl)cc1)n1cncn1 (configuration not stated),–,-16.3%,–
O=S(=O)(CC1CS1)c1ccc(Oc2ccccc2)cc1 (configuration not stated),–,0.22%,–
CC(C)(O)C=CC(=O)[C@](C)(O)[C@H]1[C@H](O)C[C@]2(C)[C@@H]3CC=C4[C@@H](C=C(O)C(=O)C4(C)C)[C@]3(C)C(=O)C[C@@]12C,0.132 µM (active),–,–
CCCCCCCCCC(CC)c1ccc(S(=O)(=O)O)cc1 (configuration not stated),–,-1.21% and -21.2%,–
O=C(Nc1ccncc1)C(=O)c1cn(Cc2ccc(Cl)cc2)c2ccccc12,0.0469 µM (active),–,–
